# Data from PubChem BioAssay AID1209 (Sanford-Burnham Center for Chemical Genomics, 2008).
# Out of some 190,000 compounds screened, about 810 (0.43%) were called active. The sample as a whole holds a higher share of actives than the screen did. A number with no mark means an inactive call. No stated cut-off is given here; in the data, active means inhibition above about 50%; inactive means the rest.
# Target: Mannose-6-phosphate isomerase (Homo sapiens) (UniProt P34949)
# Experiment: inhibitors of human PMI, primary screen, biochemical, fluorescence intensity, coupled assay (AID 1209);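 further: plate controls were DMSO vehicle for no effect and wells lacking substrate for full effect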
# Details: purified PMI enzyme, at 20 µM, stronger effect = higher value
# Sequence of Mannose-6-phosphate isomerase (Homo sapiens) (P34949 whole entry, looked up): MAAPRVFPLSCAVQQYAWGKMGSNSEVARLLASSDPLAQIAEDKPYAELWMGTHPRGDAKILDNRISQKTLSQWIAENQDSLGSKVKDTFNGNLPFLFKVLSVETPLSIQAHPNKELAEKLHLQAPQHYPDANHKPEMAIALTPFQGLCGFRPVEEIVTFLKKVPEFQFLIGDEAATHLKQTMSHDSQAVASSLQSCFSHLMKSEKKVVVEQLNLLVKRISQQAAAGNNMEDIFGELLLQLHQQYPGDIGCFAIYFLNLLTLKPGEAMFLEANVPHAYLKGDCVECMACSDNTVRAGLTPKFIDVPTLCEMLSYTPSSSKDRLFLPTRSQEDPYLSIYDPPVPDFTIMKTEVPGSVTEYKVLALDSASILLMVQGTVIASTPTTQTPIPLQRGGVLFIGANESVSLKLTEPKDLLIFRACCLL
row,SMILES,inhibition
1,N#Cc1cccc(N=Cc2c(O)ccc3ccccc23)c1,39.3%
2,CCOc1ccc(C(=S)N2CCOCC2)cc1OCC,-6.6%
3,COc1ccc(Br)cc1-c1noc(-c2ccccc2)n1,11.5%
4,O=c1[nH]c(-c2ccccn2)nc2ccccc12,19.5%
5,O=C(CN1CCN(Cc2ccccc2)CC1)c1ccccc1,2%
6,CCOc1ccc(C2=Nn3c(nnc3-c3ccco3)SC2)cc1,8.1%
7,COc1ccc(C2CC(=O)N3CN(Cc4ccco4)CSC3=C2C#N)cc1 (configuration not stated),59.1% (active)
8,CNC[C@H](O)c1ccc(O)c(O)c1,63.2% (active)
9,OCCN1CCN(C(c2cccs2)c2ccc3cccnc3c2O)CC1 (configuration not stated),50.8% (active)
10,CCOC(=O)c1sc(=S)n2c1[nH]c(=O)c1ccc(C(=O)OC)cc12,68.6% (active)
11,Oc1c(Cl)cc(Cl)c2c1NCCC2,61.2% (active)
12,O=C1c2ccccc2C(=O)N1CN(C(=O)c1ccccc1[N+](=O)[O-])c1ccc(F)cc1,13.9%
13,CN(C)c1cc(N/N=C/c2ccc(Cl)cc2)nc(N(C)C)n1,67.4% (active)
14,O=C(COc1ccccc1-c1ccccc1)N/N=C/c1ccc2ccccc2c1,8.9%
15,CC[n+]1ccccc1/C=C/c1ccc(N(C)C)cc1,26.1%
16,O=C(CCN1CCN(c2ccccc2)CC1)N/N=C/c1ccccc1O,-8.5%
17,Cc1cc(C)nc(SCC(=O)c2ccc([N+](=O)[O-])cc2)n1,-11.2%
18,COc1ccccc1CNc1ccc(C(=O)O)cc1,1.8%
19,Cc1ccc(NC(=S)Nc2cccc3cnccc23)c(C)c1,37.8%
20,Cc1sc(NC(=O)c2ccccc2)c(C(=O)NC(C)C)c1C,2.2%
21,COc1c(C(O)CC(C)C)ccc2c1C(=O)OCc1cc(C)cc(O)c1O2 (configuration not stated),23.7%
22,CCN(CC)C(=S)SCC(=O)c1ccccc1,5.8%
23,CCOC(=O)N1CCC(Nc2c(N3CCN(c4cccc(C(F)(F)F)c4)CC3)c(=O)c2=O)CC1,-9.4%
24,CCOc1ccc2nc(N(CCN(CC)CC)C(=O)c3cccc([N+](=O)[O-])c3)sc2c1,33.9%
25,COc1ccc2c(c1)Cc1sc(NC(=O)c3ccccc3)nc1-2,3.2%
26,CCC(C)(C)c1ccc(OCCN2C(=O)NC(C)(C)C2=O)cc1,7.4%

row,SMILES,inhibition
1,NC(=S)N/N=C\c1c2ccccc2cc2ccccc12,-64.6%
2,CCOc1ccccc1N1C(=O)CC(Sc2n[nH]c(-c3ccccc3)n2)C1=O (configuration not stated),36%
3,Cc1cccc(C)c1-n1cccc1/C=C1\SC(=S)N(c2cccc(C(=O)O)c2)C1=O,1.3%
4,CC(=O)Nc1cc(OC(C)=O)c2nonc2c1OC(C)=O,83.9% (active)
5,CCOC(=O)CC1C(=O)NCCN1C(=O)c1c(F)cccc1F (configuration not stated),50.5% (active)
6,CCN(CC1COc2ccccc2O1)C(=S)Nc1ccccc1 (configuration not stated),11.9%
7,CC(C)(C)C(=O)CSc1nnc(Nc2ccccc2)s1,39.6%
8,CC(=O)C1=C(c2ccccc2)NC(=S)NC1c1ccc(O)c(O)c1 (configuration not stated),44.9%
9,CC(C)c1ccc(/C=N/Nc2cc(N3CCOCC3)nc(N3CCOCC3)n2)cc1,77% (active)
10,Cc1nnc(N/N=C/c2ccc(-c3ccc(Br)cc3)o2)n1N,-11.5%
11,Cc1cc(OC(C)C(N)=O)nc(-c2ccccc2)n1 (configuration not stated),-14.2%
12,COc1ccc(/C=C2\N=C(C)N(c3ccc(C(=O)O)cc3)C2=O)cc1OC,-0.2%
13,c1cc2ccc3ccc(CN4CCOCC4)c4ccc(c1)c2c34,-2.6%
14,C/C(=N\NC(=O)CCc1c[nH]c2ccccc12)c1ccc([N+](=O)[O-])cc1,7.7%
15,Cc1cccc(NC(=O)CSc2nnc(-c3n[nH]c4ccccc34)o2)c1,17.6%
16,Cc1ccc(-c2n[nH]c(=S)n2/N=C/c2ccncc2)cc1,-12%
17,O=[N+]([O-])c1cc(/C=N/NC(=S)Nc2ccccc2Cl)ccc1Cl,-6.9%
18,C=CCn1c(SCC)nc2sc3c(c2c1=O)CCc1ccccc1-3,7.8%
19,CC(C)NC(=O)C1CCN(Cc2cnn(-c3ccccc3)c2-n2cccc2)CC1,-1.9%
20,CCC1Oc2ccc(C)cc2N(CC(=O)NCc2ccco2)C1=O (configuration not stated),6.6%
21,COc1ccccc1NC(=O)c1ccc(NS(=O)(=O)c2ccc(F)c(F)c2F)cc1,-19.3%
22,COc1ccc(N2CCC(CNC(=O)Nc3cccc(OC)c3)C2)cc1 (configuration not stated),70% (active)
23,NC(=S)Nc1cccc2cc3ccccc3cc12,-8.8%
24,N#CC1=C2SCN(Cc3ccco3)CN2C(=O)CC1c1c(F)cccc1Cl (configuration not stated),-3.1%
25,CC1=CC(=Nc2c(C)n(C)n(-c3ccccc3)c2=O)C=C(C)C1=O,83.8% (active)
26,CCCC(=O)c1cc2c(cc1NC(=O)c1cccs1)OCCO2,6.8%

row,SMILES,inhibition
1,NC(=O)c1c(NC(=O)CCCn2cnc([N+](=O)[O-])n2)sc2c1CCCC2,55.6% (active)
2,Cc1ccnn1CC(=O)N/N=C/c1ccc2c(c1)OCO2,-2.6%
3,O=Cc1ccc(O)c(O)c1,25.6%
4,Cc1cccc(NC(=O)c2sc3nc4c(c(-c5cccs5)c3c2N)CN(C)CC4)c1,-14.8%
5,O=C(Cc1ccccc1)Nc1ccccc1C(=O)O,-3%
6,CCOC(=O)N1CCN(Cc2cc(Cl)c3cccnc3c2O)CC1,54.9% (active)
7,CCN1C(=O)C(CC(=O)Nc2ccc(OC)cc2)N(CCc2ccc(OC)cc2)C1=S (configuration not stated),-4.1%
8,CCc1c(C)sc(NC(=O)Cn2nc(C)c([N+](=O)[O-])c2C)c1C(N)=O,53.3% (active)
9,COc1cc(OC)cc(C(=O)NNC(=O)Cc2ccc(OC)c(S(=O)(=O)N3CCOCC3)c2)c1,2.7%
10,Cc1ncc(C[n+]2csc(CCOC(=O)CC34CC5CC(CC(C5)C3)C4)c2C)c(N)n1,-0.1%
11,Cn1c(COc2ccc([N+](=O)[O-])cc2)nnc1SCC(N)=O,-9.7%
12,Cc1ccc(NCC(=O)N/N=C/c2c[nH]c3ccccc23)cc1,0%
13,CCOc1ccc(C2CC(c3cccc(C)c3)n3ncnc3N2)cc1 (configuration not stated),2.6%
14,CCCCn1c(Cc2ccccc2)nnc1SCC(=O)Nc1cc(C)on1,50.8% (active)
15,COc1cc(OC)cc(-n2nnnc2SCC(=O)Nc2ccc(C(C)=O)cc2)c1,5.1%
16,OCc1ccc(O)c2ncccc12,27%
17,Cc1ccc(CN(c2ccc(C(=O)NCc3cccnc3)cc2)S(C)(=O)=O)cc1,-2.9%
18,O=C(COC(=O)c1cccc(Cl)c1)NCCN1C(=O)CSC1=O,-6%
19,CCCCNc1nc(=S)[nH]c2cc(OC)c(OC)cc12,-4.5%
20,Cc1nc2[nH]c(=S)n(C)c(=O)c2nc1C,-17.3%
21,COC(=O)C1CCN(C(=O)c2ccc(SC)cc2OC)CC1,6.4%
22,c1ccc2[nH]c(SN3CCOCC3)nc2c1,94.5% (active)
23,CC(=O)c1cnn(-c2cc(Oc3cccc(C)c3)ncn2)c1C,16.6%
24,Cc1cccc(CSC2=NCCN2C(=O)C2CC2)c1,5.8%
25,CCOc1c(Cl)cc(CNC(C)(C)CC(C)(C)C)cc1OC,4.6%
26,O=C(CSc1ncnc2ccccc12)c1ccc2c(c1)OCCO2,9.1%

row,SMILES,inhibition
1,Cc1ccc2cc(N)ccc2n1,45.2%
2,CCOC(=O)C1=C(C)N(C)C(=O)NC1c1cc2c(cc1[N+](=O)[O-])OCO2 (configuration not stated),35.3%
3,Oc1ccc(-c2cn3c(n2)SCC3)cc1,-8.6%
4,CCOC(=O)c1c(N)sc(C(=O)OC)c1C,-6.6%
5,CCOC(=O)C1=C(C)N(C)C(=O)NC1c1c(C)nn(-c2ccc(C)cc2)c1Cl (configuration not stated),-6.5%
6,COc1ccc(-c2nc(N)n[nH]2)cc1OC,2.2%
7,CN(C)S(=O)(=O)c1cccc(-c2cn3ccccc3n2)c1,-3.5%
8,Cc1ccc(NC(=O)Nc2c(C)n(C)n(-c3ccccc3)c2=O)cc1C,-4%
9,O=C1NN=C(c2ccccc2)CC1c1ccc(Cl)cc1Cl (configuration not stated),4.2%
10,Cn1c(N=Nc2ccc(N3CCOCC3)cc2)[n+](C)c2ccccc21,15.1%
11,CCOC(=O)CSc1nc2ccc(S(=O)(=O)N3CCOCC3)cc2[nH]1,-11.2%
12,CCOC(=O)c1sc(=S)n(-c2cc(OC)ccc2OC)c1N,65.3% (active)
13,Cc1oc2c(c1C(=O)c1ccc(Cl)cc1)C(=O)C(=O)c1ccccc1-2,63.9% (active)
14,C#CCNc1cc(-c2ccccc2)nc2ncnn12,-2.5%
15,CCOC(=O)C1C(c2ccc(O)c(OCC)c2)NC(=S)NC1(O)C(F)(F)F (configuration not stated),-6.6%
16,N#CC(C(=O)NC1CCCCC1)c1nc2ccccc2nc1N1CCN(c2ccc(F)cc2)CC1 (configuration not stated),7.4%
17,Nc1cc(C(=O)OCC(=O)NCc2ccco2)ccc1Cl,-6.8%
18,Cc1ccc(C(=O)N(C)c2ccc(OCC(=O)N3c4ccc(C)cc4C4CN(C)CCC43)cc2)cc1 (configuration not stated),1.9%
19,O=C(CSCc1ccc(Br)cc1)N=Nc1c(O)[nH]c2ccccc12,4.5%
20,C=CCn1c(N)c(C(=O)NCC2CCCO2)sc1=S (configuration not stated),-2.2%
21,CC(=O)Nc1c(O)c2ccccc2[nH]c1=O,20.2%
22,CN(CC(=O)NC1CCCCCC1)S(=O)(=O)c1ccc2c(c1)n(C)c(=O)c(=O)n2C,2.1%
23,COc1cc(C(=O)OCC(=O)N(C)C)cc(NC(=O)c2ccco2)c1OC,5.7%
24,COC(=O)c1ccccc1NC(=O)COC(=O)/C=C/c1ccco1,-15%
